Source: PubChem BioAssay AID463190 (Sanford-Burnham Center for Chemical Genomics, 2010)
Hit rate of the full screen: of about 330,000 compounds, about 7,300 (2.2%) were called active. Many of the other results were omitted from the sample, so actives are more common in it than they were. Values without a mark were called inactive.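 How the source made its calls: active means inhibition of at least 40%; inactive means the rest.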

Experiment: growth inhibitors of tim10-1 mutant yeast, primary screen, luminescence, uHTS (AID 463190);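 further: mutant grown at 25 °C; 0% = DMSO wells with yeast and 100% = wells holding no yeast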
Details: S. cerevisiae tim10-1 ts strain growth, BacTiter-Glo, 24 h; at 20 µM; hits give high values

Row | Compound | inhibition
1 | Cc1cc(OC(=O)c2c(Cl)cccc2Cl)nc(C)n1 | 35%
2 | COc1ccc(/C=N/N=C2/C(=O)Nc3ccccc32)cc1O | 9.34%
3 | CC1CCN(S(=O)(=O)c2ccc3c(ccn3CC(=O)O)c2)CC1 | 6.77%
4 | Cc1ccc(C(=O)COc2cccc(NC(=O)c3ccco3)c2)cc1 | 40.3% (active)
5 | CCOC(=O)c1sc(=NC(=O)/C=C/c2cccs2)n(C)c1C | 9.93%
6 | CC1CCCCC1NC(=O)NC(=O)COC(=O)C1=NN(c2ccccc2)C(=O)CC1 (centres undefined) | -2.21%
7 | COc1ccccc1N1CCN(C(=O)c2cc3c(-c4ccc(Cl)cc4)nn(C)c3s2)CC1 | 15.4%
8 | Cc1cc(F)ccc1NC(=O)C(C)n1c2ccccc2c2nc(=O)cc(C)n21 (centres undefined) | 13.9%
9 | Cc1ccc(C(=O)NC2CCN(C(=O)Nc3ccccc3Cl)CC2)cc1 | -3.39%
10 | COc1ccc(C(=O)N2CCC(C(=O)Nc3cccc(C)c3)CC2)cc1OC | -7.58%
11 | O=C(CCc1ccc(S(=O)(=O)N2CCOCC2)cc1)Nc1ccc2ccccc2c1 | 41.9% (active)
12 | CC1Cc2ccccc2N1CC(=O)Nc1ccc2c(c1)OC(F)(F)O2 (centres undefined) | 20.8%
13 | O=C1CSC(=S)N1c1ccc(O)cc1 | -38.8%
14 | FC(F)(F)c1cccc(-c2cc3ccccc3nc2N2CCCC2)c1 | -16.8%
15 | C=CCOc1ccc(/C=C2/C(=O)ON=C2C)cc1OCC | 5.79%
16 | CCC(C)NCCOCCOc1ccc(Br)cc1C (centres undefined) | -4.38%
17 | CN(C(=O)CC1C(=O)NCCN1Cc1ccc2ccccc2c1)C1CCOCC1 (centres undefined) | 29.6%
18 | Cc1ccc(C)c(N2CCN(S(=O)(=O)c3c(C)[nH]c(C)c3C(=O)N3CCCC3)CC2)c1 | -8.05%
19 | CCOC(=O)/C(N=Nc1cc(C(=O)O)cc(C(=O)O)c1)=C(\O)CCl | 11%
20 | O=[N+]([O-])c1cccc(/C=N/Nc2ncc(Br)cn2)c1 | -23.5%
21 | O=C(Cn1c(NCCO)nc2ccccc21)c1ccc(Cl)cc1Cl | 1.93%
22 | Cc1nc(-c2ccc(Cl)cc2)sc1C(=O)NN | -3.83%
23 | COc1ccc(S(=O)(=O)Nc2ccc(O)c(Sc3nc4ccccc4s3)c2)cc1 | 44.6% (active)
24 | Cc1ccc(C(=O)NC(=S)Nc2ccccc2C)cc1 | 40.5% (active)

Row | Compound | inhibition
25 | Cc1ccc(C(=O)NC23CC4CC(CC(C4)C2)C3)c(Cl)c1 | -11.9%
26 | C(=N\N1CCN(c2ccccn2)CC1)/C1=C(N2CCOCC2)C(=C/c2ccccc2)/CC1 | 34.3%
27 | CCC(C)(C)NC(=O)C(c1ccc(OC)cc1)N(C(=O)CCC(=O)Nc1cc(C)on1)c1ccc(OC)cc1OC (centres undefined) | 6.97%
28 | S=C(NCc1ccco1)NCc1ccccc1Cl | 28.9%
29 | CSC1=N/C(=C\C=C\c2cccs2)C(=O)S1 | 47.1% (active)
30 | O=C(/C=C/c1ccc(N2CCOCC2)cc1)c1ccccc1 | 36.1%
31 | COc1ccc(-n2c(=O)[nH]c3cc(C(=O)NCCc4ccc(OC)c(OC)c4)ccc3c2=O)c(OC)c1 | 7.83%
32 | Nc1nc(CC(=O)CSc2ccc(Cl)cc2)nc(Nc2ccc(F)cc2)n1 | 1.48%
33 | Fc1ccccc1/C=C1\CCCC2=C1Nc1ncnn1C2c1ccccc1F (centres undefined) | 40.1% (active)
34 | Cc1oc2cc(Br)c(O)c(Br)c2c1C(=O)c1ccccc1 | 41.8% (active)
35 | COc1ccc(C2C(C(=O)Nc3ccccc3OC)=C(C)Nc3nnnn32)c(OC)c1 (centres undefined) | 0.795%
36 | CCOC(=O)c1c(-c2cccc(N)c2)cn2ccccc12 | 10.5%
37 | COc1ccc(C(C[N+](=O)[O-])n2nc(C)cc2C)cc1 (centres undefined) | 43.3% (active)
38 | Cc1oc(C(N)=O)cc1COc1ccc(C(N)=O)cc1 | -9.15%
39 | Cc1ccc(S(=O)(=O)n2nc(OC(=O)C(C)(C)C)cc2N)cc1 | 25.5%
40 | Cn1cccc1/C=N/NC(=O)CNc1cccc2ccccc12 | 13.6%
41 | OCCCNC(c1ccccc1)c1ccc(O)cc1 (centres undefined) | -5.16%
42 | COc1ccc(C(C(=O)NC2CCCCC2)N(C(=O)Cc2c[nH]c3ccccc23)c2ccccc2)cc1OC (centres undefined) | 13.4%
43 | COC(=O)c1sccc1NC(=O)COc1ccc(Cl)cc1 | 7.8%
44 | CN(C)CCN(C(=O)CN1C(=O)c2ccccc2C1=O)c1nc2cc3c(cc2s1)OCCO3 | -13.3%
45 | C#CCCCc1nc2ccccc2c(=O)n1N | 6.38%
46 | COc1ccc(N2CCN(C(=O)c3ccc4c(Cl)c5c(nc4c3)CCCC5)CC2)cc1 | -0.417%
47 | CCCCn1c(CCCNC(=O)CC)nc2ccccc21 | 0.782%
48 | O=C(COc1cccc(F)c1)Oc1ccc(C(=O)c2ccccc2)cc1 | -0.003%

Row | Compound | inhibition
49 | S=c1[nH]nc(-c2ccco2)n1/N=C/c1ccc(Br)s1 | 22.5%
50 | Cc1cccc(NC(=O)c2sc3nc(N4CCOCC4)c4c(c3c2N)CCCC4)c1 | 32%
51 | O=C(CN1CCN(c2ccc(F)cc2)CC1)Nc1cccc(C(F)(F)F)c1 | 41.1% (active)
52 | COc1cc2sc(C)nc2cc1C | 13.3%
53 | CN(Cc1c(F)cccc1Cl)C(=O)CNC(=O)c1ccc2c(c1)OCO2 | 7.42%
54 | C/C(=N\OC(=O)c1ccccc1)c1c(C)nc2cc(C)ccn12 | 5.99%
55 | O=[N+]([O-])c1ccccc1S(=O)(=O)Nc1cccc2cccnc12 | 34.8%
56 | CC1=C/C(=N\OS(=O)(=O)c2ccccc2)C=CC1=O | 76.6% (active)
57 | NS(=O)(=O)c1ccc(CCNC(=O)c2ccc([N+](=O)[O-])cc2[N+](=O)[O-])cc1 | 2.98%
58 | CCn1cc(CNC(=O)c2cc([N+](=O)[O-])c(C)c([N+](=O)[O-])c2)cn1 | 14.3%
59 | O=C(c1cc(=O)c2ccccc2o1)N1CCN(c2ccccc2)CC1 | 5.8%
60 | Cc1ccc(S/C(=N\S(=O)(=O)c2ccc(Cl)cc2)c2ccccc2)cc1 | 41.3% (active)
61 | Nc1nc(-c2ccccc2)cc(-c2ccccc2)n1 | 41.6% (active)
62 | O=C(O)c1n[nH]nc1-c1ccccc1 | -4.76%
63 | CCOC(=O)C1=C(c2ccccc2)NC(=O)NC1c1cc(OC)c(OC)cc1OC (centres undefined) | 2.13%
64 | O=c1cnnc(Nc2ccccc2F)[nH]1 | -10.8%
65 | CCOC(=O)N1CCC(N2Cc3cccc(C(=O)Nc4ccc(S(=O)(=O)N(CC)CC)cc4)c3C2=O)CC1 | 17.7%
66 | O=C(CCC1CCCCC1)Nc1cc(C(F)(F)F)ccc1N1CCOCC1 | 27.5%
67 | CCCCCCC(O)(CCN1CCCCC1)c1ccccc1 (centres undefined) | 7.54%
68 | Cc1ccc2nc(-c3ccc(Br)cc3)cn2c1 | -3.32%
69 | O=C(/C=C/c1ccc(Cl)c([N+](=O)[O-])c1)c1cccnc1 | 46.1% (active)
70 | CC1OC2C(OC1C)N(S(C)(=O)=O)CCN2S(C)(=O)=O (centres undefined) | 1.46%
71 | Cc1nn(-c2ccccc2)c2c1C(c1ccc(F)cc1)C(C#N)=C(N)O2 (centres undefined) | 24%
72 | COC(=O)Cc1ccc(NC(=S)NCc2ccccc2)cc1 | 21.8%

Row | Compound | inhibition
73 | O=C(Nc1ccc(C(=O)NCc2ccccc2Cl)cc1)C1=CSCCO1 | -4.56%
74 | O=C(Oc1ccc(-c2nc(-c3ccccn3)no2)cc1)c1ccccc1 | 51.2% (active)
75 | COc1ccccc1C1CCN(c2ccc([N+](=O)[O-])cn2)CC1 | 14.4%
76 | NC(=O)CCC(NS(=O)(=O)c1ccc(Cl)cc1)C(=O)NCc1ccccc1Cl (centres undefined) | -4.94%
77 | COC(=O)Cc1ccc(NC(=S)NCc2ccc(Cl)cc2)cc1 | 20.1%
78 | O=C(Nc1ccc(Cl)cc1)Nc1nnc(/C=C/c2ccccc2)s1 | 5.19%
79 | O=C(O)C1C2C=CC(C2)C1C(=O)NCc1ccccc1 (centres undefined) | -21.1%
80 | CCOC(=O)Cc1csc(SCC(=O)Nc2ccc(C)cc2F)n1 | 18.9%
81 | C/C=C(\C)C(=O)NCCN1C2=NC[C@H](Cc3ccc(O)cc3)N2C[C@@H]1Cc1ccc(OC)cc1 | -7.43%
82 | CC(C)OCC(O)CN1CCN(C(c2ccccc2)c2ccccc2)CC1 (centres undefined) | 6.5%
83 | CCCc1cc(=O)[nH]c(SCc2cc(=O)oc3c(C)c(C)ccc23)n1 | 10.3%
84 | CC1=NNC(=O)C1CC(=O)N/N=C/c1ccncc1 (centres undefined) | 7.67%
85 | O=C(/C=C/c1ccc(Cl)cc1Cl)NCc1ccco1 | 41.9% (active)
86 | Cc1cc(C)nc(SCC(=O)c2ccc(Cl)cc2)n1 | 7.83%
87 | O=C(Nc1ccon1)c1nc[nH]c1C(=O)NCc1ccccc1 | 7.98%
88 | CCc1nc(C)cn1S(=O)(=O)c1cc(OC)c(C)cc1C | 14.4%
89 | CCOC12CC(C)(C)CC(C)(CC3=C1C(=O)CC(C)(C)C3)C2 (centres undefined) | 17.6%
90 | Cc1ccc2cc(C#N)c(NCCNC(=S)NCCCN3CCOCC3)nc2c1 | -0.527%
91 | COc1ccc2nc(/N=C(\N)NC(=O)Nc3ccccc3)nc(C)c2c1 | 50% (active)
92 | Cn1c(=O)c(C(=O)Nc2ncccn2)c(O)c2ccccc21 | 25.2%
93 | O=C(ON=C1CCN(S(=O)(=O)c2ccccc2)CC1)c1ccc(Cl)cc1 | 65.8% (active)
94 | COC(=O)C1=C(C)N=C2SC(C)C(=O)N2C1/C=C/c1ccccc1 (centres undefined) | 19%
